This is part of a sample that, as a whole, favours compounds with a hit. Of some 83,000 tested, about 20% had one in any assay.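 Single-concentration screen, 48 h exposure, 96-well plates. Endpoint: percent growth. Below 10 = active.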 Active and inactive are the calls of the source.
Tests used:
Assay in all cases: NCI-60 one-dose screen, 48 h (100 = growth as untreated, 0 = no growth, -100 = all killed)
NCI-H23 lung = details: 10 µM unless noted
NCI-H226 lung = details: 10 µM unless noted
NCI-H322M lung = details: 10 µM unless noted
HOP-62 NSCLC = details: 10 µM unless noted
NCI-H460 lung = details: 10 µM unless noted
HOP-92 NSCLC = details: 10 µM unless noted
NCI-H522 lung = details: 10 µM unless noted
A549/ATCC NSCLC = details: 10 µM unless noted
786-0 renal = details: 10 µM unless noted
COLO 205 colon = details: 10 µM unless noted
DU-145 prostate = details: 10 µM unless noted
K-562 leukemia = details: 10 µM unless noted
MALME-3M melanoma = details: 10 µM unless noted
MDA-MB-231 breast = details: 10 µM unless noted
RXF 393 renal = details: 10 µM unless noted
SF-268 CNS = details: 10 µM unless noted
SF-295 CNS = details: 10 µM unless noted
SF-539 CNS = details: 10 µM unless noted
UACC-257 melanoma = details: 10 µM
M14 melanoma = details: 10 µM unless noted

Measured: growth

CCC(C)NCC(=O)O (stereo not given)
inactive: NCI-H23 lung 108% | NCI-H226 lung 92.6% | NCI-H322M lung 118% | HOP-62 NSCLC 98.2% | NCI-H460 lung 108% | HOP-92 NSCLC 109% | NCI-H522 lung 78.7% | A549/ATCC NSCLC 105% | 786-0 renal 103% | COLO 205 colon 107% | DU-145 prostate 115% | K-562 leukemia 96.3% | MALME-3M melanoma 105% | MDA-MB-231 breast 111% | RXF 393 renal 103% | SF-268 CNS 107% | SF-295 CNS 92.4% | SF-539 CNS 92.7% | UACC-257 melanoma 112% | M14 melanoma 99.3%

O=C(COc1ccccc1)N1N=C(c2ccc(Cl)cc2)CC1c1c[nH]c2ccccc12 (stereo not given)
inactive: NCI-H23 lung 76.1% | NCI-H226 lung 65.2% | NCI-H322M lung 86.4% | HOP-62 NSCLC 66.6% | NCI-H460 lung 47.9% | HOP-92 NSCLC 62.1% | NCI-H522 lung 73.9% | A549/ATCC NSCLC 58.4% | 786-0 renal 71% | COLO 205 colon 86.9% | DU-145 prostate 92% | K-562 leukemia 71.2% | MALME-3M melanoma 74.1% | MDA-MB-231 breast 47.7% | RXF 393 renal 103% | SF-268 CNS 71.9% | SF-295 CNS 92.1% | SF-539 CNS 87.1% | UACC-257 melanoma 89.1% | M14 melanoma 83.1%

CCn1cc(C(=O)O)c(=O)c2cc(F)c(N3CCN(S(=O)(=O)c4ccc(Cl)cc4Cl)CC3)cc21
inactive: NCI-H226 lung 13.1% | HOP-62 NSCLC 19.5% | NCI-H460 lung 10.9% | 786-0 renal 18.7% | DU-145 prostate 11.6% | K-562 leukemia 10.9% | MDA-MB-231 breast 25.5% | RXF 393 renal 27.9% | SF-268 CNS 24.6% | M14 melanoma 15.9%
active: NCI-H23 lung -3.58% | NCI-H322M lung -5.57% | HOP-92 NSCLC -9.06% | NCI-H522 lung -75.8% | A549/ATCC NSCLC 2.05% | COLO 205 colon -59.8% | MALME-3M melanoma -19.8% | SF-295 CNS -32% | SF-539 CNS 8.88% | UACC-257 melanoma -15.2%

O=S(=O)(O)CCl
inactive: NCI-H23 lung 97.2% | NCI-H226 lung 106% | NCI-H322M lung 105% | HOP-62 NSCLC 112% | NCI-H460 lung 113% | HOP-92 NSCLC 106% | NCI-H522 lung 77.8% | A549/ATCC NSCLC 103% | 786-0 renal 99.1% | COLO 205 colon 113% | DU-145 prostate 109% | K-562 leukemia 94.6% | MALME-3M melanoma 102% | MDA-MB-231 breast 108% | RXF 393 renal 107% | SF-268 CNS 100% | SF-295 CNS 102% | SF-539 CNS 101% | UACC-257 melanoma 98.5% | M14 melanoma 97.1%

COc1ccc(C(=O)c2cc(OC)c(OC)c(OC)c2)cc1/C=C/C(=O)c1ccc2c(c1)OCO2
active: NCI-H23 lung -3.44% | NCI-H226 lung 0.564% | NCI-H522 lung -43% | SF-268 CNS 8.85% | SF-539 CNS -33.8%
inactive: NCI-H322M lung 52.9% | HOP-62 NSCLC 69.8% | NCI-H460 lung 14.6% | HOP-92 NSCLC 64% | A549/ATCC NSCLC 53.5% | 786-0 renal 29.6% | COLO 205 colon 27.9% | DU-145 prostate 33.8% | K-562 leukemia 12.9% | MALME-3M melanoma 12.5% | MDA-MB-231 breast 11.2% | RXF 393 renal 17.4% | SF-295 CNS 77.3% | UACC-257 melanoma 51.3% | M14 melanoma 25.3%

O=C(CN1CCN(c2cc3c(cc2F)c(=O)c(C(=O)O)cn3C2CC2)CC1)Nc1ccc(C(=O)/C=C/c2ccccc2)cc1
inactive: NCI-H23 lung 24% | NCI-H226 lung 57.4% | NCI-H322M lung 73.7% | HOP-62 NSCLC 59.4% | HOP-92 NSCLC 14.9% | NCI-H522 lung 10.6% | 786-0 renal 23.2% | COLO 205 colon 108% | DU-145 prostate 43.1% | K-562 leukemia 14.2% | MALME-3M melanoma 51% | MDA-MB-231 breast 55.1% | RXF 393 renal 41.7% | SF-268 CNS 37% | SF-295 CNS 15.2% | SF-539 CNS 26.2% | UACC-257 melanoma 61.1% | M14 melanoma 31.8%
active: NCI-H460 lung 7.12% | A549/ATCC NSCLC 4.12%

O=C(N/N=C/c1c(Cl)cccc1Cl)c1ccccc1Nc1ccnc(C(F)(F)F)c1
inactive: NCI-H23 lung 46% | NCI-H226 lung 65.2% | NCI-H322M lung 58.6% | HOP-62 NSCLC 67.2% | NCI-H460 lung 36.1% | HOP-92 NSCLC 71.5% | NCI-H522 lung 52.6% | A549/ATCC NSCLC 49.2% | 786-0 renal 75% | COLO 205 colon 94.7% | DU-145 prostate 109% | K-562 leukemia 78.4% | MALME-3M melanoma 81% | MDA-MB-231 breast 73.8% | RXF 393 renal 49.3% | SF-268 CNS 73.2% | SF-295 CNS 72.9% | SF-539 CNS 86.6% | UACC-257 melanoma 60.4% | M14 melanoma 71.6%

COc1ccc(C(=O)c2cc(OC)c(OC)c(OC)c2)cc1/C=C/C(=O)c1ccc(O)cc1
inactive: NCI-H23 lung 18.5% | NCI-H226 lung 58.5% | NCI-H322M lung 70.7% | HOP-62 NSCLC 88.9% | HOP-92 NSCLC 42.8% | A549/ATCC NSCLC 68.9% | 786-0 renal 26.4% | COLO 205 colon 54.3% | DU-145 prostate 26.4% | K-562 leukemia 19% | MALME-3M melanoma 91.6% | MDA-MB-231 breast 35% | RXF 393 renal 35.1% | SF-268 CNS 12.8% | SF-295 CNS 29.9% | UACC-257 melanoma 36% | M14 melanoma 15.8%
active: NCI-H460 lung 9.99% | NCI-H522 lung -79.3% | SF-539 CNS 0.251%

Source: PubChem BioAssay (NCI)
